Sampled rows, rich in hits. Any-hit rate of the full collection: about 2.9%.
MEKK2 mut-MEK5 = signal of MEK5 binding to mutant human MEKK2 PB1 domain | bead flow cytometry, Alexa488-MEK5 binding to MEKK2 mutant | percent response, % at 10 µM | hit rate 0.35% among 290,000; in the data active = percent response above about 24%, passing the limit was not always enough
GRK2 inh = human GRK2 inhibition via aptamer displacement; bead flow cytometry, FAM-aptamer displacement from GRK2; inhibition of aptamer binding, % at 10 µM; P25098; hit rate 0.59% among 330,000;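 active = inhibition of aptamer binding above 40%, roughly 3 SD of noise, on plates passing a quality check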;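 note: median bead fluorescence of bound FAM aptamer so fluorescent compounds give negative values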
B2AR ag = human beta-2 adrenergic receptor agonism by FAP. hit rate 0.43% among 340,000. response, % (concentration not given with the values). AID 504454. P07550. Am2.2-beta2AR cells, FAP receptor internalization, flow cytometry;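 active = response above a set limit, near 3 SD of response in nonfluorescent compounds, cut at about 42% in these data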
Target sequence (P07550 whole entry, looked up): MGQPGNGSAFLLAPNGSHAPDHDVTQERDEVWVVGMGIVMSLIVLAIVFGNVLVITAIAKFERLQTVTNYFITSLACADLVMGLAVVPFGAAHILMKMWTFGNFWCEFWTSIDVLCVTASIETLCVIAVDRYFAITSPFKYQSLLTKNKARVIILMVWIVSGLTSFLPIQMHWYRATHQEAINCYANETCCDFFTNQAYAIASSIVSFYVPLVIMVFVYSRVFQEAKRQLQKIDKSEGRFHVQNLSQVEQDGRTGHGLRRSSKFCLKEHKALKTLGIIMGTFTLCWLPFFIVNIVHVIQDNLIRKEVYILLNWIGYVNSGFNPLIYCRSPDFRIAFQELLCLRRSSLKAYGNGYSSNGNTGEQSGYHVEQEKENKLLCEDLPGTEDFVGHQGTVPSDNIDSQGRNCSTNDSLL
MEKK3 PB1 HTS = modulators (inhibitors or enhancers) of MEK5 binding to human MEKK3 PB1 domain. Q99759. bead-based flow cytometry, Alexa488-MEK5 binding to MEKK3; actives lie on both sides; 0 = blocked by unlabeled MEK5, 100 = vehicle. binding response (% of control), % at 10 µM. hit rate 1.4% among 290,000. AID 1529;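 active = binding response more than 3 SD above or below the average of its plate-row segment, actives on both sides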;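 note: Alexa488 bead fluorescence after subtracting the streptavidin-only scavenger bead signal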
MEKK2 WT-MEK5 = raises or lowers MEK5 binding to wildtype human MEKK2 PB1 domain; binding response (% of control), % at 10 µM; Q9Y2U5; AID 1531; hit rate 1.1% among 290,000; bead flow cytometry, Alexa488-MEK5 binding to MEKK2 WT; actives lie on both sides; in the data active = binding response below about 67% or above about 130%
Beta2AR ag CP1 = human beta-2 adrenergic receptor agonism, cherry pick | shares compounds with B2AR ag | Am2.2-beta2AR cells, FAP surface receptor, flow cytometry; stronger effect = lower value | percent response (surface receptor), % at 10 µM | hit rate 25% among 1,100 | AID 540358;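 active = surface receptor percent response at or below 58%, roughly 3 SD from nonfluorescent compounds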
B2AR FAP counter = fluorescence artifact in beta-2AR agonist FAP counterscreen; shares compounds with B2AR ag; Am2.2 cells, FAP fluorogen flow cytometry; stronger effect = lower value; calls only at 10 µM; 1,100 tested, under 10 active; AID 588765;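 active = percent response below a set limit in fluorescence channel 1 and below 50% in channel 8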
* marks the source's active call; other numbers are inactive results; i = inactive; nt = no result shown.

SMILES	MEKK2 mut-MEK5	GRK2 inh	B2AR ag	MEKK3 PB1 HTS	MEKK2 WT-MEK5	Beta2AR ag CP1	B2AR FAP counter
Cc1ccc(S(=O)(=O)N2CCOCC2)cc1NC(=O)COc1ccccc1Cc1ccccc1	nt	0.0	-13.3	nt	nt	nt	nt
CCCCN(CCCC)c1nc(OC)nc(-n2nnc(C(C)=O)c2C)n1	6.0	2.0	73.5*	100.0	97.0	25.0*	i
CN(C(=O)c1ccc(NC(=O)Cc2cccc(NC(=O)C3CCN(C(=O)C4CC4)CC3)c2)cc1)C1CCCC1	nt	0.0	-4.4	nt	nt	106.6	i
CC1(C)Cc2c(c(N3CCCC3)nc3sc4c(N5CCN(CCO)CC5)ncnc4c23)CO1	-2.0	0.0	71.1*	109.0	96.0	46.4*	i
COc1ccc(OCc2nnc(SCC(=O)Nc3cccc(C(C)=O)c3)o2)cc1	nt	6.0	-1.9	nt	nt	nt	nt
O=C(NC1CCS(=O)(=O)C1)/C(=C/c1ccc(Cl)cc1)NC(=O)c1ccccc1 (configuration not stated)	-1.0	2.0	6.3	100.0	96.0	nt	nt
O=C(COc1ccc(S(=O)(=O)N2CCOCC2)cc1)Nc1ccc2c(c1)OCCO2	-3.0	0.0	5.0	93.0	92.0	85.4	i
CCOC(=O)CSc1nc2cc(C(=O)NCC3CCCO3)ccc2c(=O)n1Cc1ccco1 (configuration not stated)	1.0	0.0	-4.0	97.0	102.0	nt	nt
Cc1ccc2oc(-c3ccc(NC(=O)c4ccncc4)cc3O)nc2c1	-13.0	0.0	7.9	97.0	91.0	nt	nt
CCc1nnc(NC(=O)c2cccnc2SC)s1	-7.0	2.0	9.3	100.0	97.0	nt	nt
Cc1ccc(NC(=O)C2=CCN(S(=O)(=O)c3ccc(F)cc3)CC2)cc1	-2.0	0.0	0.4	106.0	106.0	nt	nt
CC(=O)c1ccc(NC(=O)CN(C)CC(=O)Nc2cccc(F)c2)cc1	6.0	0.0	1.6	101.0	107.0	nt	nt
CC(C)Cc1nc2oc3c(Cl)ncnc3c2c2c1CCC2	4.0	0.0	110.2*	102.0	100.0	19.7*	i
CCOC(=O)Cn1nnnc1CN(Cc1ccccc1)Cc1cc2cc(CC)ccc2[nH]c1=O	0.0	1.0	100.2*	106.0	103.0	62.5	i
COc1cc(CNC(C)(C)CO)cc(Br)c1OCc1ccccc1	8.0	0.0	12.2	103.0	113.0	nt	nt
O=C(NCCNc1ccc([N+](=O)[O-])cc1)c1ccccc1Br	3.0	1.0	46.1*	99.0	101.0	105.0	i
COCCCNc1ncnc2c1sc1nc(-c3ccco3)c3c(c12)CC(C)(C)OC3	23.0	2.0	98.8*	117.0	120.0	20.1*	i
COCCNC(=O)c1c(N)n(CCCn2ccnc2)c2nc3ccccc3nc12	-6.0	4.0	64.9*	90.0	89.0	113.8	i
CSc1nc(SCCO)c2sc3nc(-c4ccco4)c4c(c3c2n1)CC(C)(C)OC4	nt	nt	99.5*	nt	nt	6.5*	i
CC1CCCN(CC(=O)Nc2ccc(S(=O)(=O)N3CCCC3)cc2)C1 (configuration not stated)	-1.0	1.0	0.9	102.0	103.0	nt	nt
O=C(CNC(=O)c1ccc(C(F)(F)F)cc1)NC1CC1	nt	2.0	2.7	nt	nt	nt	nt
N#CCCN(C(=O)COC(=O)c1cc(=O)c2ccccc2o1)c1ccccc1	nt	2.0	-7.1	nt	nt	nt	nt
CC1(C)CC(NCc2cccc([N+](=O)[O-])c2)CC(C)(C)N1	6.0	0.0	7.0	106.0	107.0	nt	nt
CC(Sc1nc2sc3c(c2c(=O)n1-c1ccccc1)CCCC3)C(=O)O (configuration not stated)	0.0	0.0	-3.8	99.0	100.0	nt	nt
CCCc1nc2ccccc2c(=O)n1CCc1ccccc1	3.0	0.0	-0.3	102.0	105.0	nt	nt
COc1ccc(NS(=O)(=O)N2CCCCC2)cc1	nt	nt	-10.9	nt	nt	nt	nt
O=C(CN1CCCCC1)NC(=O)NC1CCCC1	-1.0	0.0	-5.2	117.0	104.0	nt	nt
COc1ccc(C(CC(=O)O)NC(=O)c2ccco2)cc1 (configuration not stated)	-1.0	1.0	1.5	102.0	99.0	nt	nt

Compound activity from PubChem.
